Assay outcomes from PubChem BioAssay.
RORgamma inh – qHTS for inhibitors of ROR gamma transcriptional activity. Drosophila S2 Gal4-RORgamma UAS-luciferase reporter, 20 h. Potency, µM (top dose mostly 53.6 µM), for the others: at the top dose activity change, negative = inhibition, usual class: inhibitors. 310,000 compounds, 5.4% hits; further: nearly all actives have a fitted effect of over 60% in size
Target sequence (P51450 whole entry, looked up, the tested form may be a part): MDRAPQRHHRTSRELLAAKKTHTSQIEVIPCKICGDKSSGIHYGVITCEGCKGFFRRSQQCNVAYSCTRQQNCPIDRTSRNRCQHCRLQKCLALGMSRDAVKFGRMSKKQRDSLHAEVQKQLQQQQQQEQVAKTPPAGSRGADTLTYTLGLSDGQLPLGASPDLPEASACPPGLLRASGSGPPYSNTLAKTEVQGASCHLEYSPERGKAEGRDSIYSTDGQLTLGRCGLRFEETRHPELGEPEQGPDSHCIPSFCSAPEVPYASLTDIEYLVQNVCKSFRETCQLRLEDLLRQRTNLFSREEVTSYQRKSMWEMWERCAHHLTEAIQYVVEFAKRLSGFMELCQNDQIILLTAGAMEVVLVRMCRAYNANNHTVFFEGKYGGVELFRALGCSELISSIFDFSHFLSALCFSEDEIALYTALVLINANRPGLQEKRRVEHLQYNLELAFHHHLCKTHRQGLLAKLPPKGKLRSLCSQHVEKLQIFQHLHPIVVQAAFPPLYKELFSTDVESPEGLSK
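Stable Schneider cell line, Gal4 DNA-binding domain fused to ROR gamma, UAS-luciferase. Cmpd 1 hr RT → CuSO4 700 uM final → 20 hr RT → luciferase reagent 10 min → luminescence.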
TDP1 cell CPT – qHTS for Inhibitors of human tyrosyl-DNA phosphodiesterase 1 (TDP1): qHTS in cells in presence of CPT | chicken DT40 Tdp1-/-;hTDP1 cells + 20 nM CPT, ATP luminescence, 48 h | Potency, µM (doses to about 46.2 µM), for the others: at the top dose activity change, negative = growth inhibition, hits mostly inhibitors | 420,000 compounds, 12% hits; further: nearly all actives have a fitted effect of over 55% in size
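Chicken DT40 Tdp1-/- cells stably complemented with human TDP1 were seeded at 400 cells/well in medium containing 20 nM camptothecin, exposed to pin-transferred compounds, and grown at 37 °C for at least 48 hr. Viability was read as ATP luminescence.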
VP16 counter – VP16 counterscreen qHTS for inhibitors of ROR gamma transcriptional activity; Drosophila S2 Gal4-VP16 UAS-luciferase, luminescence, 20 h; Potency, µM (top dose mostly 53.6 µM), for the others: top-dose activity, negative = inhibition, most hits filed as inhibitors; 310,000 compounds, 3.5% hits; AID 2546, 2010;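 further: Gal4-VP16 expression switched on by copper sulfate through the metallothionein promoter; nearly all actives have a fitted effect of over 50% in size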
ELG1 DNA repair – qHTS screen for small molecules that inhibit ELG1-dependent DNA repair in human embryonic kidney (HEK293T) cells expressing luciferase-tagged ELG1 | HEK293T ELG1-luciferase reporter, luminescence, 16 h; DNA damage induced by 5-fluorouridine | 330,000 compounds, 2.3% hits | Potency, µM (top dose mostly 46.1 µM), without a hit: at the highest dose activity change, negative = inhibition, hits mostly inhibitors; further: nearly all actives have a fitted effect of over 55% in size
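DMSO vehicle served as the neutral condition. Each well held 2,000 cells given 5-fluorouridine plus compound; after 16 hr at 37 °C/5% CO2, ONE-Glo was added and luciferase measured 30 min later.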
ALOX12 inh – Primary qHTS assay for inhibitors of human arachidonate 12S-lipoxygenase (ALOX12): Round 2 | AID 1671190, 2021 | Polyunsaturated fatty acid lipoxygenase ALOX12 (Homo sapiens), P18054 | 580,000 compounds, 1.1% hits | Potency, µM (titrated, usually from 108 µM), for the others: at the top dose activity change, negative = inhibition, most hits filed as inhibitors | purified 12hLO, xylenol orange hydroperoxide absorbance
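Purified human 12hLO at 150 nM in 25 mM Hepes, 0.01% Triton X-100, pH 7.0, preincubated 15 min at room temperature with compound. Reaction started with 40 uM arachidonic acid, 30 min at room temperature. Hydroperoxide measured by Fe-xylenol orange, 573/405 nm absorbance ratio.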
TDP1 cell noCPT – qHTS for Inhibitors of human tyrosyl-DNA phosphodiesterase 1 (TDP1): qHTS in cells in absence of CPT; DT40 Tdp1-/- hTDP1 cells, no CPT, ATP luminescence, 48 h; Potency, µM (top dose mostly 46.2 µM), inactives show top-dose activity change, negative = growth inhibition, hits mostly inhibitors; 420,000 compounds, 15% hits; AID 686978, 2013; further: nearly all actives have a fitted effect of over 55% in size
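Luminescent ATP content (CellTiter-Glo) served as the growth readout. Knockout chicken DT40 cells expressing human TDP1 were exposed to compounds without camptothecin for a minimum 48 hr at 37 °C.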
Numbers without * were called inactive; ? = inconclusive; · = no result given; [ ] = another dose, or the depositor's remark. Rows were chosen to be rich in hits. Some 15% of all compounds tested hit in one or more screens of this group. The call rests on the fitted dose curve; in most records, active means well fitted curve in the direction sought with a large enough effect; inconclusive means small, poorly fitted or top-dose-only effect, or another doubt; inactive means no such curve, though single readings can be large; an effect the other way counts as inactive or inconclusive. On the % scale 0 is the no-effect control and ±100 the full control effect; potency means the concentration at half of the fitted maximal effect.

SMILES	RORgamma inh	TDP1 cell CPT	VP16 counter	ELG1 DNA repair	ALOX12 inh	TDP1 cell noCPT
CC(C)(C)NC(=O)C[C@H]1C[C@H](C(=O)N2CCCCC2)[C@@]2(CCc3ccccc3)c3[nH]c4cc(-c5ccco5)ccc4c3CCN2C1=O	·	18µM*	·	-1%	?	23µM*
CCOC(=O)N1CCN(S(=O)(=O)c2cc(OCC(=O)NC3CCCCC3)c(C)cc2Cl)CC1	28%	2%	10%	18µM*	-38%	4%
O=C(Cn1ccc2cc(S(=O)(=O)N3CCCCCC3)ccc21)NCc1ccccc1Cl	·	?	·	·	-9%	?
COc1cccc(CNc2ccc(S(=O)(=O)N3CCCC3)cn2)c1	·	?	·	-18%	-8%	?
Cc1ccc(Cl)cc1N1CCN(C(=O)c2cnc(N3CCOCC3)c3ccccc23)CC1	·	5.8µM*	·	·	0%	6.5µM*
O=C(NCCc1noc(C2CC2)n1)Nc1cccc(C(F)(F)F)c1	·	·	·	·	31%	·
O=C(COc1ccccc1Br)Nc1ccc2c(c1)OCCCO2	18µM*	-19%	-11%	?	-11%	-28%
COc1ccc(-c2cc(-c3ccccc3)c(-c3ccccc3)nn2)cc1	·	·	·	·	2%	·
O=C(Cn1nc(Cl)nc1Cl)c1ccc(F)cc1	21%	-1%	-13%	-4%	3%	1%
C[C@@H]1CN(Cc2ccc3c(c2)CN(Cc2nc(-c4ccccc4)cs2)CCO3)C[C@H](C)O1	·	-7%[9.04 µM]	·	·	-2%	23µM*
O=[N+]([O-])c1cnccc1-n1nnc2ccccc21	·	16µM*	·	·	1%	18µM*
COc1ccc(/C(O)=C(\C#N)c2nc3ccccc3n2C)cc1OC	7.1µM*	-26%	18µM*	3%	23%	-28%
CC(NC(=O)c1noc(-c2ccc3c(c2)OCO3)n1)c1ccc(F)cc1 (configuration not stated)	·	·	·	·	35%	·
CCCCCCN1C=CC=C/C1=C/C=C(C#N)C#N	?	?	-20%	20%	-6%	?
S=c1nn[nH]c2ccccc12	·	4%	·	·	32µM*	-16%
CN1CCN(c2ccc(C(=O)N3CCC(n4cnnc4)CC3)cc2)CC1	·	·	·	·	-20%	·
CC1CCCCN1C(=O)CSc1nc2ccsc2c(=O)n1Cc1ccccn1 (configuration not stated)	38%	?	1%	29%	-3%	?
Cc1nc(COc2ccc(C(=O)NCc3ccccc3CN3CCCCC3)cc2)cs1	·	?	·	?	177%	23µM*
CC(C)CN1CCN(C(=O)C2CCCN(S(C)(=O)=O)CCC(=O)NCC2)CC1 (configuration not stated)	·	·	·	·	70%	·
COc1ccc([C@H]2CC(=O)C=C(c3ccccc3)C2)cc1OC	·	?	·	?	-10%	?
COc1cccc(-c2cc(NCc3ccc(OC)cc3OC)ncn2)c1	13%	10µM*	-5%	·	-21%	13µM*
O=C1Nc2ccccc2CC12CCCCN2Cc1ccc(C(F)(F)F)cc1 (configuration not stated)	·	·	·	·	46%	·
COc1ccc(NC(=O)c2ccccc2SCc2ccc(C#N)cc2)cc1OC	·	·	·	·	35µM*	·
CCCCNC(=O)C1(C)CCCCN1C(=O)c1ccc2c(c1)C(C)(C)CCC2(C)C (configuration not stated)	·	3.7µM*	·	·	-3%	2.1µM*
Nc1cc(-c2ccc(Br)cc2)[nH]n1	13%	?	?	13µM*	16%	?
SMILES	RORgamma inh	TDP1 cell CPT	VP16 counter	ELG1 DNA repair	ALOX12 inh	TDP1 cell noCPT
Clc1ccccc1-c1noc(-c2ccc(Br)cc2)n1	·	·	·	·	5%	·
COc1ccc(CNC(=O)C(CC(C)C)N2Cc3ccccc3C2=O)cc1 (configuration not stated)	·	?	·	·	-12%	?
COc1ccccc1N1CCN(c2ncnc3c2oc2ccccc23)CC1	27%	3.7µM*	12%	?	33%	5.2µM*
Cc1ccccc1NS(=O)(=O)c1ccc(C(=O)NCC2(N3CCOCC3)CCCCC2)cc1	·	?	·	·	-4%	?
CSc1ccc(CN2CCC2(C)C(=O)NC2CCc3ccccc32)cc1 (configuration not stated)	·	?	·	·	11%	16µM*
COc1ccc(C)cc1NC(=O)c1ccc(CN2CCN(c3ccccc3)CC2)cc1	17%	?	-4%	18%	-11%	?
Cn1c(=O)n(C)c2cc(NC(=O)COc3ccccc3)ccc21	·	?	·	?	4%	?
COc1ccccc1N1CCN(CC(O)COc2ccc(C)cc2C(C)(C)C)CC1 (configuration not stated)	·	?	·	·	?	18µM*
O=C1Nc2ccccc2CC12CCCN2CC1CC1 (configuration not stated)	·	·	·	·	-2%[12.5 µM]	·
CC(=O)c1cn(CC(=O)Nc2ccccc2Cl)c2ccccc12	5%[1.91 µM]	16µM*	?	-5%	0%	9.2µM*
CCCCN(CC)CCNC(=O)Cn1c(=O)c2cccn2c2cccnc21	·	?	·	·	-16%	?
N#Cc1ccc(C(=O)N2CCCCCCNC(=O)[C@@H]3C[C@@H](c4nc(-c5cccnc5)no4)C[C@@H]32)cc1	·	·	·	·	48%	·
CCCCCC(=O)NNC(=O)c1c(O)c2ccccc2n(CC)c1=O	43%	?	1%	5%	-2%	?
COc1ccccc1OCCN(C#N)c1nc(N(C)C)nc(N(C)C)n1	2%	21µM*	5%	?	1%	?
O=C(CCc1nc2ccccc2c(=O)[nH]1)N1CCCc2ccccc21	·	?	·	?	-22%	8.2µM*
